Results filed as inconclusive are left out. Calls of active or inactive are those of the source. Calls come from the whole dose curve; as a rule, active = well fitted curve in the direction sought with a large enough effect; inconclusive = small, poorly fitted or top-dose-only effect, or another doubt; inactive = no such curve, though single readings can be large; an effect the other way counts as inactive or inconclusive.
Tests used:
[1] = target: Cytochrome P450 3A4 (Homo sapiens) (UniProt P08684); assay: qHTS Assay for Activators of Cytochrome P450 3A4 (AID 885); note: nearly all actives have a fitted effect of over 65% in size
Chain of Cytochrome P450 3A4 (Homo sapiens) (P08684 whole entry, looked up): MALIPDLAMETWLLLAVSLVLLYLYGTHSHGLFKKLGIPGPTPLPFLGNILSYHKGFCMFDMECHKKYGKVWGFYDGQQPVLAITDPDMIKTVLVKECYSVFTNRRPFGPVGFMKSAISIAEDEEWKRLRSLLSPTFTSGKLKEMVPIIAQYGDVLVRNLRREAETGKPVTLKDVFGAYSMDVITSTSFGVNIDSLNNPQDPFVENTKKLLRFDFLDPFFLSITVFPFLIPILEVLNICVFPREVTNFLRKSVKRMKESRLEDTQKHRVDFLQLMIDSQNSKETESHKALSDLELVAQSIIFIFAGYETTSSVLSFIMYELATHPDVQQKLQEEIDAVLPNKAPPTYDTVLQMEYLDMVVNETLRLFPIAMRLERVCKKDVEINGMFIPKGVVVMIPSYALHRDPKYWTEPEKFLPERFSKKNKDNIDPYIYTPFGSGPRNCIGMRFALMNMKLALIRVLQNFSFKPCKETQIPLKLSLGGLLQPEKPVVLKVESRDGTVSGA
Procedure, shortened: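 Steps: enzyme/substrate mix dispensed; compound added, 10 min RT; NADPH regeneration solution added, 60 min RT; luciferin detection buffer stops reaction; 20 min later luminescence measured.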

[2] = Confirmation and Secondary Assay for Modulators of Hemoglobin Beta Chain Splicing at IVS2 654 locus (AID 910);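 note: per-well total GFP intensity by laser scanning cytometry after 2-day treatment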
Procedure, shortened: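 HeLa cells stably carrying EGFP interrupted by mutant beta-globin IVS2-654 intron (CMV-driven) were treated with compound for 2 days at 37C; corrected splicing was scored as total peak GFP intensity per well (488 nm excitation, 500-520 nm emission).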

[3] = Cellular Toxicity (caspase-3) Hek293 (AID 664);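 note: cells exposed to compound for 16 h at 37 °C before readout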
Procedure, shortened: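 Activation of caspase-3/7 is measured as increased luminescence from cleaved peptide-aminoluciferin substrate in HEK293 cells treated 16 hours at 37 °C. AC50 values come from Hill-equation fits of concentration-response data.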

[4] = Cellular Toxicity (caspase-3) N2a (AID 665);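 note: compound exposure lasted 16 h at 37 °C before readout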
Procedure, shortened: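 Plated mouse neuroblastoma N2a cells received titrated compounds for 16 h in complete medium. Caspase activity was then detected with a peptide-aminoluciferin luminescent reagent.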

[5] = Cellular Toxicity (caspase-3) NIH 3T3 (AID 666)
Excerpt: NIH Chemical Genomics Center [NCGC]
NIH Molecular Libraries Screening Centers Network [MLSCN]
National Institutes of Environmental Health Sciences [NIEHS]
National Toxicology Program [NTP]
We have developed a 1536-well cell-based assay for quantitative high throughput screening (qHTS) against a number of cell lines to determine in vitro caspase 3/7 of small molecules. This particular assay uses the NIH 3T3 cell line which is derived from mouse fibroblasts.
NCGC Assay Protocol Summary:
The Caspase-Glo 3/7 assay (Promega) is a homogeneous method to measure caspase-3 and caspase-7 activities in cultured cells. The quantitation of caspase 3/7 activity is based on the cleavage of a peptide-aminoluciferin substrate. […]
Using the Caspase-Glo 3/7 assay, the amount of caspase 3/7 activity was measured in the NIH 3T3 cell line with complete culture medium following compound treatment for 16 hours. […] Library compounds were measured for their ability to cause the activation of caspase 3/7 in the cell line, as reflected by an increase in luminescence signal, in a concentration-dependent manner. […] AC50 values were determined from concentration-response data modeled with the standard Hill equation. […]
8. Detection; Luminescence; Viewlux plate reader
Keywords: caspase 3/7, apoptosis, NIH 3T3 cell line, luminescence, NTPHTS, NTPHTS_NCGC, NIEHS, EPA, DSSTox, MLSMR, MLSCN, NIH Roadmap, qHTS, NCGC

[6] = Cellular Toxicity (caspase-3) Renal Proximal Tubule (AID 667);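 note: cells exposed to compound for 16 hours at 37 °C before detection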
Procedure, shortened: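 Caspase-Glo 3/7 read-out, rat primary kidney proximal tubule cells. Compound exposure 16 h, 37 °C; detection after 1 h at RT. Activity scaled to DMSO and 10 uM staurosporine.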

[7] = target: Cytochrome P450 3A4 (Homo sapiens) (UniProt P08684); assay: qHTS Assay for Inhibitors and Substrates of Cytochrome P450 3A4 (AID 884); note: series mostly up to about 57 µM; nearly all actives have a fitted effect of over 50% in size
Procedure, shortened: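 20 nM human CYP3A4 with 25 uM Luciferin-PPXE (at KM) in 200 mM KPO4, preincubated 10 min with compound; NADPH regeneration started a 60 min RT reaction. Luciferin detected by luminescence, normalized to 57 uM ketoconazole as full inhibition.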

[8] = target: Guanine nucleotide-binding protein G(i) subunit alpha-1 (Homo sapiens) (UniProt P63096); assay: qHTS Assay for Inhibitors of RGS12 GoLoco Motif Activity (Green Fluorophore) (AID 879);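 note: negative values mean loss of peptide binding seen as reduced polarization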
Chain of Guanine nucleotide-binding protein G(i) subunit alpha-1 (Homo sapiens) (P63096 whole entry, looked up): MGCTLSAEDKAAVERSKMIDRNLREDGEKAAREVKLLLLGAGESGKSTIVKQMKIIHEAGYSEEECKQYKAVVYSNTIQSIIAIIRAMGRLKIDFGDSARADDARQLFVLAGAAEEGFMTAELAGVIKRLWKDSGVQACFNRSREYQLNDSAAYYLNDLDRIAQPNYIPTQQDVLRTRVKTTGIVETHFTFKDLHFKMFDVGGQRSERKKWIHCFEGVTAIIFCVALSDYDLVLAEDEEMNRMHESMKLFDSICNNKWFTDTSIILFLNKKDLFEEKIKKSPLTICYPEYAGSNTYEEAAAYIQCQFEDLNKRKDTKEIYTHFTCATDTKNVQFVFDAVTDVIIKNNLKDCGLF
Procedure, shortened: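 Fluorescence polarization assay: 50 nM Gαi1 with 10 nM FITC-labeled RGS12 GoLoco peptide in 10 mM Tris pH 7.5, 150 mM NaCl, 0.1 mM GDP, 0.05% NP40, 10 min at room temperature with compound.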

[9] = qHTS Assay for Identification of Small Molecule Agonists for Thrombopoietin (TPO) Signaling Pathway (AID 917)
Procedure, shortened: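 IL-3-dependent murine pro-B Ba/F3 cells, stably transfected with human TPO receptor and GpIIb-promoter luciferase, are incubated 24 hrs at 37 C with test compound and 26 pM TPO; luciferase signal is read after 10 min at room temperature.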

[10] = target: Cytochrome P450 2C19 (Homo sapiens) (UniProt P33261); assay: qHTS Assay for Inhibitors and Substrates of Cytochrome P450 2C19 (AID 899); note: nearly all actives have a fitted effect of over 60% in size
Chain of Cytochrome P450 2C19 (Homo sapiens) (P33261 whole entry, looked up): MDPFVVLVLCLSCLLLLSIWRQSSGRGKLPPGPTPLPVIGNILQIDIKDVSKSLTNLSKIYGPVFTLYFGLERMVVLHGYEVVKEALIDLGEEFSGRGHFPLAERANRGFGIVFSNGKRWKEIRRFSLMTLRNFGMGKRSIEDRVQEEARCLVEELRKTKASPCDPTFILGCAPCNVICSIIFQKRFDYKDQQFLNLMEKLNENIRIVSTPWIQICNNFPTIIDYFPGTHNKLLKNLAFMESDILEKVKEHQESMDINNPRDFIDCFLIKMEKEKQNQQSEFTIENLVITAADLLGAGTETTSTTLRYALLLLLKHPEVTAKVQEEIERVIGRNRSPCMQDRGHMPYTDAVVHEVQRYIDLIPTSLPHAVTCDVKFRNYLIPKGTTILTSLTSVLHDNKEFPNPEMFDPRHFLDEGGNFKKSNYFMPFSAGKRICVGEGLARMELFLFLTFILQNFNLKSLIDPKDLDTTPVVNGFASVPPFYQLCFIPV
Procedure, shortened: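 In 50mM KPO4, the reaction held 5nM enzyme and KM-level (10uM) Luciferin-H EGE; it ran 60 min at 37C after NADPH regeneration and a 10 min compound preincubation. Luminescence values were scaled to 57uM ketoconazole as complete inhibition.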

Measured: outcome

O=C(/C=C/C=C/c1ccc2c(c1)OCO2)N1CCCCC1
inactive: [1] | [2]

C=C1C[C@]23C[C@@]1(O)CC[C@H]2[C@@]12C=C[C@H](O)[C@@](C)(C(=O)O1)[C@H]2[C@@H]3C(=O)O
inactive: [3] | [4] | [5] | [6]

CCOC(=O)C(CCc1ccccc1)NC(C)C(=O)N1Cc2ccccc2CC1C(=O)O (stereo not given)
inactive: [7] | [2]

C[C@]1(C2CCCC2)Cc2cc(OCC(=O)O)c(Cl)c(Cl)c2C1=O
inactive: [8] | [1] | [9]

COc1ccc(CCC(=O)c2c(O)cc(O[C@@H]3O[C@H](CO)[C@@H](O)[C@H](O)[C@H]3O[C@@H]3O[C@@H](C)[C@H](O)[C@@H](O)[C@H]3O)cc2O)cc1O
inactive: [3] | [4] | [5] | [6] | [7]

CC(C)C[C@H](NC(=O)[C@@H]1O[C@H]1C(=O)O)C(=O)NCCCCN=C(N)N
inactive: [8] | [1] | [10] | [9]
